# Source: PubChem BioAssay AID1159580 (chemical genetic matrix, 2015)
# “And” between values parts separate entries of the source, which are not always exact repeats. Equal values may be shown once. Screen size: about 5,500 compounds; about 2,000 (36%) were called active. Roughly 18% stayed inconclusive and do not appear here. The list shows a part of the results. Unmarked numbers belong to inactive results. No stated cut-off is given here; in the data, active means normalized growth mostly below about 0.91 (no sharp cut-off); inconclusive means no clear call, values can overlap the other calls; inactive means mostly above about 0.92.
# Experiment: chemical genetic growth profiling, strain panel (AID 1159580);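 further: tested at 20 µM; growth read once vehicle control cultures reached saturation at 30 °C; 1 = growth at the plate median or of vehicle wells; lower values mean less growth of the strain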
# Conditions: growth OD
# [1] = S. cerevisiae deletion strains, locus YDR150W, strain NUM1, active compounds read low
# [2] = S. cerevisiae deletion strains, locus YGR229C, strain SMI1, active compounds read low
# [3] = S. cerevisiae deletion strains, locus YJR075W, strain HOC1, active compounds read low
# [4] = S. cerevisiae deletion strains, locus YMR263W, strain SAP30, active compounds read low
# [5] = S. cerevisiae deletion strains, locus YAL013W, strain DEP1, active compounds read low
# [6] = S. cerevisiae deletion strains, locus YBR229C, strain ROT2, active compounds read low
# [7] = S. cerevisiae deletion strains, locus YCL061C, strain MRC1, active compounds read low
# [8] = S. cerevisiae deletion strains, locus YDL101C, strain DUN1, active compounds read low
# [9] = S. cerevisiae deletion strains, locus YEL061C, strain CIN8, active compounds read low
# [10] = S. cerevisiae deletion strains, locus YGR078C, strain PAC10, active compounds read low
# [11] = S. cerevisiae deletion strains, locus YHR030C, strain SLT2, active compounds read low
# [12] = S. cerevisiae deletion strains, locus YHR087W, strain rtc3, active compounds read low
# [13] = S. cerevisiae deletion strains, locus YJR043C, strain POL32, active compounds read low
# [14] = S. cerevisiae deletion strains, locus YLR039C, strain RIC1, active compounds read low
# [15] = S. cerevisiae deletion strains, locus YLR058C, strain SHM2 (second series), active compounds read low
# [16] = S. cerevisiae deletion strains, locus YLR085C, strain ARP6, active compounds read low
# [17] = S. cerevisiae deletion strains, locus YLR262C, strain YPT6, active compounds read low
# [18] = S. cerevisiae deletion strains, locus YML094W, strain GIM5, active compounds read low
# [19] = S. cerevisiae deletion strains, locus YMR219W, strain ESC1, active compounds read low
# [20] = S. cerevisiae deletion strains, locus YNL153C, strain GIM3, active compounds read low
# [21] = S. cerevisiae deletion strains, locus YNL298W, strain CLA4 (second series), active compounds read low
# [22] = S. cerevisiae deletion strains, locus YNL322C, strain KRE1, active compounds read low
# [23] = S. cerevisiae deletion strains, locus YNR030W, strain Alg12, active compounds read low
# [24] = S. cerevisiae deletion strains, locus YOL006C, strain TOP1, active compounds read low
# [25] = S. cerevisiae deletion strains, locus YPL055C, strain LGE1, active compounds read low
# [26] = S. cerevisiae deletion strains, locus YPL241C, strain CIN2, active compounds read low
# [27] = S. cerevisiae deletion strains, locus YPR135W, strain CTF4, active compounds read low
compound,measurement,setting,value
C[N+](C)(C)CCO,normalized growth,"S. cerevisiae deletion strains, locus YAL040C, strain CLN3, active compounds read low",1.04
same,normalized growth,"S. cerevisiae deletion strains, locus YCL061C, strain MRC1 (second series), active compounds read low",1.02
same,normalized growth,[1],1.05
same,normalized growth,"S. cerevisiae deletion strains, locus YER002W, strain NOP16, active compounds read low",0.998
same,normalized growth,[2],1.06
same,normalized growth,[3],1.09 [resistant] (active)
same,normalized growth,[4],1.01
same,normalized growth,"S. cerevisiae deletion strains, locus YNL175C, strain NOP13, active compounds read low",1.02
same,normalized growth,"S. cerevisiae deletion strains, locus YNL197C, strain WHI3, active compounds read low",0.996
same,normalized growth,"S. cerevisiae deletion strains, locus YNL224C, strain SQS1, active compounds read low",1.01
same,normalized growth,"S. cerevisiae deletion strains, locus YOR083W, strain WHI5 (second series), active compounds read low",1.08
S=C(NCc1ccccc1)Nc1ccc(Cl)c(Cl)c1,normalized growth,[5],0.884 (active)
same,normalized growth,[6],0.948
same,normalized growth,[7],0.866 (active)
same,normalized growth,[8],0.935
same,normalized growth,[1],0.917
same,normalized growth,[9],0.835 (active)
same,normalized growth,"S. cerevisiae deletion strains, locus YGR052W, strain FMP48, active compounds read low",0.878
same,normalized growth,[10],0.9 (active)
same,normalized growth,[11],0.382 (active) and 0.745 (active)
same,normalized growth,"S. cerevisiae deletion strains, locus YHR079C, strain IRE1, active compounds read low",0.861 (active)
same,normalized growth,"S. cerevisiae deletion strains, locus YHR082C, strain KSP1, active compounds read low",0.839
same,normalized growth,[12],0.964
same,normalized growth,"S. cerevisiae deletion strains, locus YJL095W, strain BCK1, active compounds read low",0.841
same,normalized growth,"S. cerevisiae deletion strains, locus YJL187C, strain SWE1, active compounds read low",0.891 (active)
same,normalized growth,[13],0.978
same,normalized growth,"S. cerevisiae deletion strains, locus YJR066W, strain TOR1, active compounds read low",0.845
same,normalized growth,[3],0.897
same,normalized growth,"S. cerevisiae deletion strains, locus YKL171W, strain NNK1, active compounds read low",0.807
same,normalized growth,"S. cerevisiae deletion strains, locus YKL190W, strain CNB1, active compounds read low",0.68 (active)
same,normalized growth,"S. cerevisiae deletion strains, locus YKL203C, strain TOR2, active compounds read low",0.803 (active)
same,normalized growth,[14],0.482 (active)
same,normalized growth,[15],0.938
same,normalized growth,[16],0.332 (active)
same,normalized growth,"S. cerevisiae deletion strains, locus YLR113W, strain HOG1, active compounds read low",1.06
same,normalized growth,[17],0.701 (active)
same,normalized growth,[18],0.677 (active)
same,normalized growth,[19],0.962
same,normalized growth,[4],0.846 (active)
same,normalized growth,[20],0.907 (active)
same,normalized growth,"S. cerevisiae deletion strains, locus YNL183C, strain NPR1, active compounds read low",0.846
same,normalized growth,"S. cerevisiae deletion strains, locus YNL207W, strain RIO2, active compounds read low",0.829
same,normalized growth,[21],0.548 (active)
same,normalized growth,[22],0.977
same,normalized growth,[23],0.701 (active)
same,normalized growth,[24],0.251 (active)
same,normalized growth,"S. cerevisiae deletion strains, locus YOR119C, strain RIO1, active compounds read low",0.77
same,normalized growth,"S. cerevisiae deletion strains, locus YOR231W, strain MKK1, active compounds read low",0.862
same,normalized growth,[25],0.689 (active)
same,normalized growth,[26],0.691 (active)
same,normalized growth,"S. cerevisiae deletion strains, locus YPL256C, strain CLN2, active compounds read low",0.916
same,normalized growth,[27],0.471 (active)
same,normalized growth,"S. cerevisiae strains, strain wild type, active compounds read low",0.828 (active)
S=C(NCc1cccnc1)Nc1ccccc1Cl,normalized growth,[5],0.987
same,normalized growth,[6],1
same,normalized growth,[7],0.988
same,normalized growth,[8],0.989
same,normalized growth,[1],0.953
same,normalized growth,[9],0.975
same,normalized growth,[10],0.989
same,normalized growth,[2],0.991
same,normalized growth,[11],0.538 (active)
same,normalized growth,[12],1.01
same,normalized growth,[13],0.984
same,normalized growth,[3],1.02
same,normalized growth,[14],0.939
same,normalized growth,[15],0.987
same,normalized growth,[16],0.584 (active)
same,normalized growth,[17],0.982
same,normalized growth,[18],0.953
same,normalized growth,[19],0.992
same,normalized growth,[4],0.968
same,normalized growth,"S. cerevisiae deletion strains, locus YNL128W, strain TEP1, active compounds read low",0.994
same,normalized growth,[20],0.98
same,normalized growth,[21],0.959
same,normalized growth,[22],1
same,normalized growth,[23],0.987
same,normalized growth,[24],1
same,normalized growth,[25],0.961
same,normalized growth,[26],0.97
same,normalized growth,[27],0.745
